Measured values from ChEMBL document CHEMBL2218924, “A broad activity screen in support of a chemogenomic map for kinase signalling research and drug discovery” (Biochem J, 2013).

Columns and labels:
[1] = biological target: T1, Ephrin type-A receptor 3 (Homo sapiens) (UniProt P29320); conditions: at 10 µM
T1 sequence (whole entry): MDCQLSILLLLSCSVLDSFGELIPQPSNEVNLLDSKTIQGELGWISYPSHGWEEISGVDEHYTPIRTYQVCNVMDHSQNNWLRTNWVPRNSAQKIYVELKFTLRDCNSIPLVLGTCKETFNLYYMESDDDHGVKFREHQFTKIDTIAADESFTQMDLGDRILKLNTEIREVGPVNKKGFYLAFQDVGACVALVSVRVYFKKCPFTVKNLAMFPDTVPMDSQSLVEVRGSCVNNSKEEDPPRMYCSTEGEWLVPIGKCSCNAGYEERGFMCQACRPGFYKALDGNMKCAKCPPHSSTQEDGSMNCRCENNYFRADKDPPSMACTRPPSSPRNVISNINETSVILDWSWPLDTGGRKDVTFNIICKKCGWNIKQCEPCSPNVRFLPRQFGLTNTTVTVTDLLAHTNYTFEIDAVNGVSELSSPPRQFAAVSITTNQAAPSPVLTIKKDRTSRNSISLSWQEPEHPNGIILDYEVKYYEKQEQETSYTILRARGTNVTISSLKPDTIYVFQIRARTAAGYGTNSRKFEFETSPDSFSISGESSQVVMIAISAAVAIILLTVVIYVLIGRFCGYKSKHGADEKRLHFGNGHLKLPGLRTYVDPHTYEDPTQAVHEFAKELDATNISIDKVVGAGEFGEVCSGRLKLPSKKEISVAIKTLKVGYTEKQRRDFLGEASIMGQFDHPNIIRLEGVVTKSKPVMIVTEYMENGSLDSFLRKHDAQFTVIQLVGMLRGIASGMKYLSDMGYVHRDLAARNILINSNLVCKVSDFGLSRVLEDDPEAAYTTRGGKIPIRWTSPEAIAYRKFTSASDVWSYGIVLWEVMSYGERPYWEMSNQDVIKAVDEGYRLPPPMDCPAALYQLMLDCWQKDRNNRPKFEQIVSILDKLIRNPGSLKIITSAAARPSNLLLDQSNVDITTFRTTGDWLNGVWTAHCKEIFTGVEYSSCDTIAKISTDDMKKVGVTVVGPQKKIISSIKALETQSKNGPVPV

[2] = biological target: Ephrin type-A receptor 4 (Homo sapiens) (UniProt P54764); conditions: at 1 µM
[3] = biological target: Ephrin type-A receptor 4 (Homo sapiens) (UniProt P54764); conditions: at 10 µM
[4] = biological target: Ephrin type-A receptor 5 (Homo sapiens) (UniProt P54756); conditions: at 1 µM
[5] = biological target: Ephrin type-A receptor 5 (Homo sapiens) (UniProt P54756); conditions: at 10 µM
[6] = biological target: Ephrin type-A receptor 7 (Homo sapiens) (UniProt Q15375); conditions: at 1 µM
[7] = biological target: Ephrin type-A receptor 7 (Homo sapiens) (UniProt Q15375); conditions: at 10 µM
[8] = biological target: T2, Ephrin type-A receptor 8 (Homo sapiens) (UniProt P29322); conditions: at 1 µM
T2 sequence (whole entry): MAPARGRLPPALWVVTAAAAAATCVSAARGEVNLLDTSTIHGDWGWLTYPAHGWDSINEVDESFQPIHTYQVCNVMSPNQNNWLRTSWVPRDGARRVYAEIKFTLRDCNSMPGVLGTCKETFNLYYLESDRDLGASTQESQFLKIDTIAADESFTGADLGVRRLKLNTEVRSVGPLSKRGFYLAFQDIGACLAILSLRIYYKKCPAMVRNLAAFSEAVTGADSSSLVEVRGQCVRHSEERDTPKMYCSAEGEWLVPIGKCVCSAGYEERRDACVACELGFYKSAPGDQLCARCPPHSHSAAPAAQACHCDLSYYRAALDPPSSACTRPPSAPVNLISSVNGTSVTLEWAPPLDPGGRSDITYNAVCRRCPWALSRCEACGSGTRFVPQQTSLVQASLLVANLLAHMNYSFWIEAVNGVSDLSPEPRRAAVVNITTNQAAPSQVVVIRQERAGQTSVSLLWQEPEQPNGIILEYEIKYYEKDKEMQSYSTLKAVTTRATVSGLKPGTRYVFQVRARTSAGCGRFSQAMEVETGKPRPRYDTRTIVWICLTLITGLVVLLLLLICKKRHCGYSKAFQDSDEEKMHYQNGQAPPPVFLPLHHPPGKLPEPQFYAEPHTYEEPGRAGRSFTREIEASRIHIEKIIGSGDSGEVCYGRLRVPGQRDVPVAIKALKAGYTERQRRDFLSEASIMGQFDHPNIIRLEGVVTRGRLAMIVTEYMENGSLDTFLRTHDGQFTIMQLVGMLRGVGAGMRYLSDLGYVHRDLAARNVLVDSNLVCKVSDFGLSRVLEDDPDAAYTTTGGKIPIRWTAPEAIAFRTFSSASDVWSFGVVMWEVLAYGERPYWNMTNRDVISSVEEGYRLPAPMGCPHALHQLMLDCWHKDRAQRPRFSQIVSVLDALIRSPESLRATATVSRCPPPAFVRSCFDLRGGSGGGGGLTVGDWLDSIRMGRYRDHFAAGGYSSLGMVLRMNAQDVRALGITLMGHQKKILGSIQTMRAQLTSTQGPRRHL

[9] = biological target: T2, Ephrin type-A receptor 8 (Homo sapiens); conditions: at 10 µM
[10] = biological target: T3, Ephrin type-B receptor 1 (Homo sapiens) (UniProt P54762); conditions: at 1 µM
T3 sequence (whole entry): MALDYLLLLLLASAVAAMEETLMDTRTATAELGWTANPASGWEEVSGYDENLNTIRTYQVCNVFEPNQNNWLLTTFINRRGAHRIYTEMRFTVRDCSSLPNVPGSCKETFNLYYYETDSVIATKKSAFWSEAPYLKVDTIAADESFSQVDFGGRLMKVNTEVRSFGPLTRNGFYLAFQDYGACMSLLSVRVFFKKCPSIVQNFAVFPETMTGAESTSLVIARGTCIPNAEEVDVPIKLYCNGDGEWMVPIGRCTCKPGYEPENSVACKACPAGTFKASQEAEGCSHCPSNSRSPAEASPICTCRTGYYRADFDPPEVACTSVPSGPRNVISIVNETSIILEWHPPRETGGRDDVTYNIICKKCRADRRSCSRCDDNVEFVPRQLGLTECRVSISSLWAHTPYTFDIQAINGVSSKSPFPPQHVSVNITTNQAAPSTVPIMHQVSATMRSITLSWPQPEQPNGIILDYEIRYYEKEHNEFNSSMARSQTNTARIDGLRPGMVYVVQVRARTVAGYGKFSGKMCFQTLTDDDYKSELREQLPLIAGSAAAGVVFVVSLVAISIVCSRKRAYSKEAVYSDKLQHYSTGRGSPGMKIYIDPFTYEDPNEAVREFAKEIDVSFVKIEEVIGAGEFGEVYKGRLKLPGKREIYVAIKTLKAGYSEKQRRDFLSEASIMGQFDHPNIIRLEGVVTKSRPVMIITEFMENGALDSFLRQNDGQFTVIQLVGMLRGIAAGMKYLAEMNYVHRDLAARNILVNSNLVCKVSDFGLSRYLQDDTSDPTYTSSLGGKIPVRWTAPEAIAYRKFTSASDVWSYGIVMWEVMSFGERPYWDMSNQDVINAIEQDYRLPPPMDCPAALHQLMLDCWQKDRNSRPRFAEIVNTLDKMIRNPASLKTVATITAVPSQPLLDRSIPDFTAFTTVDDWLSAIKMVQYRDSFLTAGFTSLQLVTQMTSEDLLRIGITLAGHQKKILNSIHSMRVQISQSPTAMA

[11] = biological target: T3, Ephrin type-B receptor 1 (Homo sapiens); conditions: at 10 µM
[12] = biological target: T4, Ephrin type-B receptor 2 (Homo sapiens) (UniProt P29323); conditions: at 1 µM
T4 sequence (whole entry): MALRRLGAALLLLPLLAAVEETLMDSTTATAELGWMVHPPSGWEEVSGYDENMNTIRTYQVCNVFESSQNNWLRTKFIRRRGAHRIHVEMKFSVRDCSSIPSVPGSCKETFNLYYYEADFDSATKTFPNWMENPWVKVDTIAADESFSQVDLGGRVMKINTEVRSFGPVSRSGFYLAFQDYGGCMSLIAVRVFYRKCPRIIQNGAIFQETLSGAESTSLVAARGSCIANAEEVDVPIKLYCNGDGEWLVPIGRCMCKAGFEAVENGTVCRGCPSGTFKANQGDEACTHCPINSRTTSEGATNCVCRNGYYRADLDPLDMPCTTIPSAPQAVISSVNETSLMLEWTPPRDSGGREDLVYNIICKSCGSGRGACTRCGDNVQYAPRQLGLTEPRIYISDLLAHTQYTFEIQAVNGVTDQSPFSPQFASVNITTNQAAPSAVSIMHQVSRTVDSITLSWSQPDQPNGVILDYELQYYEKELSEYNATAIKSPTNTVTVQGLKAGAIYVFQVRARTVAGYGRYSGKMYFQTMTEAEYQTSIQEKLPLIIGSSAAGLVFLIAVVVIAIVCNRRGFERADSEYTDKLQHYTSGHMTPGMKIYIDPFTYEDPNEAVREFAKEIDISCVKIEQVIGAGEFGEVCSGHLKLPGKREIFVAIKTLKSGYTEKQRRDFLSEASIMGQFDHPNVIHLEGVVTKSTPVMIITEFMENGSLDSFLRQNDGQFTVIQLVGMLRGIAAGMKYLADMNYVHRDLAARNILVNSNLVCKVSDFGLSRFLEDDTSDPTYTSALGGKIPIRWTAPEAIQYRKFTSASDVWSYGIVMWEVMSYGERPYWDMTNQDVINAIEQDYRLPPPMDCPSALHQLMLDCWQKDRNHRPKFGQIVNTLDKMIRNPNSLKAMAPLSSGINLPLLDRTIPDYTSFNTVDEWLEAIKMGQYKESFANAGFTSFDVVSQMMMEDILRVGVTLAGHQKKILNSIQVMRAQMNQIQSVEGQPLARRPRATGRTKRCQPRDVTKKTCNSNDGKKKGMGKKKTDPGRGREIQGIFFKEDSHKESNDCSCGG

[13] = biological target: T4, Ephrin type-B receptor 2 (Homo sapiens); conditions: at 10 µM
[14] = biological target: T5, Ephrin type-B receptor 3 (Homo sapiens) (UniProt P54753); conditions: at 10 µM
T5 sequence (whole entry): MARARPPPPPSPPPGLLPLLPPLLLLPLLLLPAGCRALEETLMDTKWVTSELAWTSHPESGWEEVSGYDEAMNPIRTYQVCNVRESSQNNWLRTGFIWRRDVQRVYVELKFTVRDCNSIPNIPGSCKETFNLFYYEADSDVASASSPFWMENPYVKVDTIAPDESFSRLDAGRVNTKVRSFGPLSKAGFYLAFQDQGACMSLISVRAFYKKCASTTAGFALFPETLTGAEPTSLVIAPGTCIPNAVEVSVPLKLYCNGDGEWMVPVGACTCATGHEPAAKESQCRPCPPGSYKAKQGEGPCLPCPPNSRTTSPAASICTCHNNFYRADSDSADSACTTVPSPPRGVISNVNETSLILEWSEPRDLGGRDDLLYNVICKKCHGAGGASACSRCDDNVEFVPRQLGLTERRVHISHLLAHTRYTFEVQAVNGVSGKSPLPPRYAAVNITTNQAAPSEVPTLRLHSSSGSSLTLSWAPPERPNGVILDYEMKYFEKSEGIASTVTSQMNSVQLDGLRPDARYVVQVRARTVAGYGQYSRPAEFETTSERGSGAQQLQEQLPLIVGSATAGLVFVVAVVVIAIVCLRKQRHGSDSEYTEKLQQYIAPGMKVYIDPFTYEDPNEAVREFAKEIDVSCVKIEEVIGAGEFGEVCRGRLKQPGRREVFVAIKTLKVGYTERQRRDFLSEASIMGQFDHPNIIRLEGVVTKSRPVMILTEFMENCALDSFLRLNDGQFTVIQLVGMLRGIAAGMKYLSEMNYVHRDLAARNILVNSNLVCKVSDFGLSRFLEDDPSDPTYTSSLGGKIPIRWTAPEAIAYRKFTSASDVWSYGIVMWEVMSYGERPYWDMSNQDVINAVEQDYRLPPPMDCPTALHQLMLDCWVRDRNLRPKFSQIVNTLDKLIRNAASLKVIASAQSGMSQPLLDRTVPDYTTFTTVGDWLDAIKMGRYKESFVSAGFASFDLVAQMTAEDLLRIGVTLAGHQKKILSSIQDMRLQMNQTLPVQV

[15] = biological target: T6, Ephrin type-B receptor 4 (Homo sapiens) (UniProt P54760); conditions: at 1 µM
T6 sequence (whole entry): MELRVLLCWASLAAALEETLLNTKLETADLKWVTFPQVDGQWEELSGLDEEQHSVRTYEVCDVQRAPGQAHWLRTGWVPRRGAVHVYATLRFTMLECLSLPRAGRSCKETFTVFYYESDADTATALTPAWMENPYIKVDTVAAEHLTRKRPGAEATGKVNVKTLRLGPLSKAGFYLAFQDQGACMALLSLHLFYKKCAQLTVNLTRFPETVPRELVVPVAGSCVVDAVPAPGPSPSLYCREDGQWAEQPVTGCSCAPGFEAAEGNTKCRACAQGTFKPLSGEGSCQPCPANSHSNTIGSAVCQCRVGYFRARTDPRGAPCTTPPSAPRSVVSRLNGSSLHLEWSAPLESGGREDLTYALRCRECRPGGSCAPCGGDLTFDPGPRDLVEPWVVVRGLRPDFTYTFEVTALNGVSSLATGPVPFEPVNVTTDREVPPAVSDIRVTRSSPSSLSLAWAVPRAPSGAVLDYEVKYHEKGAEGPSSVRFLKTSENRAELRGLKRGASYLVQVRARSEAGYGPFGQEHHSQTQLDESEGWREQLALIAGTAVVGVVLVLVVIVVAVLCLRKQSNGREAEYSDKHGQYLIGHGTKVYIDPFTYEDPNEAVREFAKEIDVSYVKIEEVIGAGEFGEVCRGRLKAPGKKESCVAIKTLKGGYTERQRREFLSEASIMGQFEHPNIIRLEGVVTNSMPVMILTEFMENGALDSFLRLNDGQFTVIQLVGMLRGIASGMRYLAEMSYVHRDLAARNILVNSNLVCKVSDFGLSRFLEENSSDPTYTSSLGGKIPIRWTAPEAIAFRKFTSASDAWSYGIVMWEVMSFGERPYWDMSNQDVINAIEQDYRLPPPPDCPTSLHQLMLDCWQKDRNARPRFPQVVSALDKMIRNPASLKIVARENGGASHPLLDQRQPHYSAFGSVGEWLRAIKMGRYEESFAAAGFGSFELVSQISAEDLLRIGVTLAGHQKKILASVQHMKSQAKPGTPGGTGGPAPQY

[16] = biological target: T6, Ephrin type-B receptor 4 (Homo sapiens); conditions: at 10 µM
[17] = biological target: Receptor tyrosine-protein kinase erbB-4 (Homo sapiens) (UniProt Q15303); conditions: at 1 µM
[18] = biological target: Receptor tyrosine-protein kinase erbB-4 (Homo sapiens) (UniProt Q15303); conditions: at 10 µM
[19] = biological target: Focal adhesion kinase 1 (Homo sapiens) (UniProt Q05397); conditions: at 1 µM

Sequence of Receptor tyrosine-protein kinase erbB-4 (Homo sapiens) (Q15303 whole entry): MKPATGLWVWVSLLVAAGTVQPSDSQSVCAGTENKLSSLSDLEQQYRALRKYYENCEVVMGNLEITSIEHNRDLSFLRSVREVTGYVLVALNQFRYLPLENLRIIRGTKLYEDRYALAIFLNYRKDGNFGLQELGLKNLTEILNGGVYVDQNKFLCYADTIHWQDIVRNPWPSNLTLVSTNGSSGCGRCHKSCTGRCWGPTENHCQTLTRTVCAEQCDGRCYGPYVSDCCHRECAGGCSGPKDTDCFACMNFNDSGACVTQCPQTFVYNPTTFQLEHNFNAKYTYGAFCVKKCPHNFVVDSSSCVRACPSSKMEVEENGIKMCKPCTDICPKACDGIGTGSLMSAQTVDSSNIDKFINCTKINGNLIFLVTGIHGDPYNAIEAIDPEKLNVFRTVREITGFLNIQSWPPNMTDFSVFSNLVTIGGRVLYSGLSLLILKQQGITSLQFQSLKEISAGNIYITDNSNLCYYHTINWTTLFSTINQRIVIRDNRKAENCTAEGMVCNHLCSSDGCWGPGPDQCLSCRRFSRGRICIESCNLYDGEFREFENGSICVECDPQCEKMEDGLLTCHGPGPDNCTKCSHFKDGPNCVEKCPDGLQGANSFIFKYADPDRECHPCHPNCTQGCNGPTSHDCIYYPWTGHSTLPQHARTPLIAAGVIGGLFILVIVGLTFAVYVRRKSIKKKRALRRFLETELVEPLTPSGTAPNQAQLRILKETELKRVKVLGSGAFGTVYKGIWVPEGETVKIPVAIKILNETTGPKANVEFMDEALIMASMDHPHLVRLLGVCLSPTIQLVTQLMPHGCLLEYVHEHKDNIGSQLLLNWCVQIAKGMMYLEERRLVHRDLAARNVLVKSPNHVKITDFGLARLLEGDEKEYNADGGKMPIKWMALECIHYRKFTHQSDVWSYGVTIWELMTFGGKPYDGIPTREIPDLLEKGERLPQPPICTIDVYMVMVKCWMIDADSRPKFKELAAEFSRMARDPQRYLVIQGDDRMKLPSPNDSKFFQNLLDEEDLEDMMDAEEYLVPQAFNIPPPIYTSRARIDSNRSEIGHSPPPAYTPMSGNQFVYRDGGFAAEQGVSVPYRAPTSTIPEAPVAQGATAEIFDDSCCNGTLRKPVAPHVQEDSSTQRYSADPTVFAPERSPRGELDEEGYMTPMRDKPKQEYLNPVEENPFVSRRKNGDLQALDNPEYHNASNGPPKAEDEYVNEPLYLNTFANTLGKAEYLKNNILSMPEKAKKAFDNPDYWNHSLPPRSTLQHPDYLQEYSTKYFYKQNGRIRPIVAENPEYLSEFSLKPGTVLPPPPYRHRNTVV
Sequence of Ephrin type-A receptor 5 (Homo sapiens) (P54756 whole entry): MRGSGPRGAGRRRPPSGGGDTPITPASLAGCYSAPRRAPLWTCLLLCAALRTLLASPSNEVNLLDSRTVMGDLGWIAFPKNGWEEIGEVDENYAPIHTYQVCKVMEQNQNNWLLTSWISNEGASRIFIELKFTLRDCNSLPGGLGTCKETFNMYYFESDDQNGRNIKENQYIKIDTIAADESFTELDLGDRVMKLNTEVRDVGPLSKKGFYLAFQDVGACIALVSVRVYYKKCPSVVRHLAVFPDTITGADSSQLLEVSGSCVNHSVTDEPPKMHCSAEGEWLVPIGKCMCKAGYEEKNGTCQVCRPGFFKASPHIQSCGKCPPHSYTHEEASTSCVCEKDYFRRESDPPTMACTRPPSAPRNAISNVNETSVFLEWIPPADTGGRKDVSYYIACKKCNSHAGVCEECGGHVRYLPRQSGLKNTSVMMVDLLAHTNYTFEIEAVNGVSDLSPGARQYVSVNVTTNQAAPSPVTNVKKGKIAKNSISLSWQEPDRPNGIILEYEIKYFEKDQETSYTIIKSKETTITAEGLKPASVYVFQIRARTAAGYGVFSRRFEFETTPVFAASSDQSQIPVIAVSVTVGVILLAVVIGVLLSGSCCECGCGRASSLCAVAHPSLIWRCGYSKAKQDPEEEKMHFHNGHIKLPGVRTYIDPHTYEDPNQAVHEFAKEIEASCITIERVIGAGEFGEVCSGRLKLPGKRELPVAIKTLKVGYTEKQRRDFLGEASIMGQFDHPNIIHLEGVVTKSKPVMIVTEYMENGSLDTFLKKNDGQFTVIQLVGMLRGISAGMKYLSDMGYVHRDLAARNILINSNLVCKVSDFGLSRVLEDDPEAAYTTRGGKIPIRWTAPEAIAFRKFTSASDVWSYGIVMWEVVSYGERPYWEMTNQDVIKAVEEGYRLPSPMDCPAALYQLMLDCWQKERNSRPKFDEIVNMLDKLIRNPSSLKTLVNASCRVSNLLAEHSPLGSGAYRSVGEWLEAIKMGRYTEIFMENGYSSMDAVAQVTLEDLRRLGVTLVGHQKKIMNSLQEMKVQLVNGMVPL
Sequence of Ephrin type-A receptor 4 (Homo sapiens) (P54764 whole entry): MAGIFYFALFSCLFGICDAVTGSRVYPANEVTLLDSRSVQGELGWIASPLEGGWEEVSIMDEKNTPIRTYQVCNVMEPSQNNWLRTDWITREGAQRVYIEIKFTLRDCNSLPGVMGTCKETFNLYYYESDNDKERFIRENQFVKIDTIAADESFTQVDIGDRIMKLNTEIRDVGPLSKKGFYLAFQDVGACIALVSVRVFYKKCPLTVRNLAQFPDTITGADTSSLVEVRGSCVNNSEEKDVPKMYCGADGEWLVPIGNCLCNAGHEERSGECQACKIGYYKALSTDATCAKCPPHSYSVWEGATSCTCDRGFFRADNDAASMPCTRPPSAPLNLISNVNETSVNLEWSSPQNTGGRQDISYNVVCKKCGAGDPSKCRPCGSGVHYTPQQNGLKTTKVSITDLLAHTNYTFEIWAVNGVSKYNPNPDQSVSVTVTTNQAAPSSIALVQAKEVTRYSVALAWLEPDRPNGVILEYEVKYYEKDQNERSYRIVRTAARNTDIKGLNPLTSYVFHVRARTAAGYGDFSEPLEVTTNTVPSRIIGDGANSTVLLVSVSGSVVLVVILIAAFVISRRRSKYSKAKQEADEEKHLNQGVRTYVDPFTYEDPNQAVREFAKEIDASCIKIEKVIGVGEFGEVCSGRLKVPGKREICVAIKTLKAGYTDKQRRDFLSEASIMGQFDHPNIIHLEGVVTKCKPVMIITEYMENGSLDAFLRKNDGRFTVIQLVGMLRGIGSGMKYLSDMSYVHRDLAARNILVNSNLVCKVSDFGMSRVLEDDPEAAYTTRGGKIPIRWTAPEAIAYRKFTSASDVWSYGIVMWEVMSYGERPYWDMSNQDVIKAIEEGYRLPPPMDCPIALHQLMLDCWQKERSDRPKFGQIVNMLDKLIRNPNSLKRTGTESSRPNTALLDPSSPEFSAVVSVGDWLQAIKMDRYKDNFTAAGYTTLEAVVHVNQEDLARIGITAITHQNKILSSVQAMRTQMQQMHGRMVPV
Sequence of Ephrin type-A receptor 7 (Homo sapiens) (Q15375 28-998 limits assumed): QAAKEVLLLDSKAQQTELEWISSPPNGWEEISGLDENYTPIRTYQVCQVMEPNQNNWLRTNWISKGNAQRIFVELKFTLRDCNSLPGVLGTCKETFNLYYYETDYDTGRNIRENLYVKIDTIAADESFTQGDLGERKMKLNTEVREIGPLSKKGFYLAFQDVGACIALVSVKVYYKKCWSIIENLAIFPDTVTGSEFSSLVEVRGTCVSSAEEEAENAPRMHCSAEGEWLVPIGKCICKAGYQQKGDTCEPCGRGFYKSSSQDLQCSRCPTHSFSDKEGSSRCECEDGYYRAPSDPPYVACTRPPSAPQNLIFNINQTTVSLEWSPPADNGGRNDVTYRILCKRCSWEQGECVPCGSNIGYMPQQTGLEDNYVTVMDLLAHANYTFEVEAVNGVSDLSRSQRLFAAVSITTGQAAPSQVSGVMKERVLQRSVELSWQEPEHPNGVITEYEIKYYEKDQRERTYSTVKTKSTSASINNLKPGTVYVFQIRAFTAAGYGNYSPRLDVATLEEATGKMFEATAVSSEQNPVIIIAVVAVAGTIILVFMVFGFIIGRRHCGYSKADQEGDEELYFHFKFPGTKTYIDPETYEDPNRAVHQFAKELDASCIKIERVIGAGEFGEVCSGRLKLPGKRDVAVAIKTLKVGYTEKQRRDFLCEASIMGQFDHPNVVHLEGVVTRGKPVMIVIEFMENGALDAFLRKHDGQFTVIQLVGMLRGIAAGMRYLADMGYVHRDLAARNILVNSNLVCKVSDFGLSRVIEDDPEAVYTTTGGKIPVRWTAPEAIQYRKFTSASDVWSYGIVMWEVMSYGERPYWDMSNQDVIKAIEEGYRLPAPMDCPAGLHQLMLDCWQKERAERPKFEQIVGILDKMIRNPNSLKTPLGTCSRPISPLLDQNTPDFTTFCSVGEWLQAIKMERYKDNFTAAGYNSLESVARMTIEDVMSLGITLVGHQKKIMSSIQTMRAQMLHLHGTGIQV

SMILES: Oc1c2ccccc2c2c3c(cccc13)N=N2
- residual activity [1]: 48%
- residual activity [2]: 105%
- residual activity [3]: 106%
- residual activity [4]: 115%
- residual activity [5]: 63%
- residual activity [6]: 80%
- residual activity [7]: 41%
- residual activity [8]: 92%
- residual activity [9]: 76%
- residual activity [10]: 91%
- residual activity [11]: 29%
- residual activity [12]: 101%
- residual activity [13]: 95%
- residual activity [14]: 81%
- residual activity [15]: 89%
- residual activity [16]: 55%
- residual activity [17]: 104%
- residual activity [18]: 97%
- residual activity [19]: 52%
